Laboratory results: publication PMC12864922, “TDP-43 directly inhibits mRNA accumulation in neurites through modulation of mRNA stability”
The full ranking holds about 9,900 sequences; the median of “r (bound/input frequency ratio)” is about 0.7, and the highest 2% start at about 6.5. The full list was thinned out, with the highest values kept by preference.

B1: ENSMUSG00000031028.686|Tub (ssRNA)
RNA: GGGAGUUCUACAGUCCGACGAUCGCUUCGAUAUCCGCAUGCUAUAUUUUUGUUCAAAAUUAUCUGGAGUUUUAGACAAACUUGCAAAACUGUGCUUUUAUUAAGUGACUUUUUGAAUAAACUUUUUGGUAUUCUGAAGCAAAUGUAUUUAUUUAUUGGUAUGUGCAAUGACAAACUUGGUAUUUUCCCAUAAUGACAUUAUGUAUGUUGUAGAAUUUAGUGUUUGUCUAAGUACAGACAUGUAUCAACACAUUAAACUUGAACUGUUUGACGGCUGUGUCCUUGGUUUUCAUAGAGAAGAGAACUCUUGCGGUCGCACUAGUGUGGAAUUCUCGGGUGUCAAGG
B2: ENSMUSG00000029636.181|Wasf3 (ssRNA)
RNA: GGGAGUUCUACAGUCCGACGAUCGCUUCGAUAUCCGCAUGCUACACAGCUCUCUUCUCUCCUGUUGUCGGCACAUUUUCAAUUUUAAAAAGUACCUCACAAGAUAAACUUGAUUCAGCCAGUUGCCCGGGCAGAGACCUGACUUCCCCUCUCCUGCCCUGAUCCUUUUUACCAAAUGGCGAUUCCAUAGUCCUGGCUGAGGCAGGGGCUCAAAGUCCAGUGUCUGCUUUGCAAUUCUGGAAGGACAGCUGCUUAUUUAAAUAAGUCUGUGAUAUCCGCAGGCUUGGGUUACAGGGAGGACCUUCUCUUGCGGUCGCACUAGUGUGGAAUUCUCGGGUGUCAAGG
B3: ENSMUSG00000029028.53|Lrrc47|5:9;12:16;18:22;45:49;64:68;70:74;86:90;93:97;118:122;134:139;141:145;147:151;163:168;170:174;191:195;197:201;208:212;214:218;235:2 … (ssRNA)
RNA: GGGAGUUCUACAGUCCGACGAUCGCUUCGAUAUCCGCAUGCUAUGUCACACAAGCAUACGCACACCUGUAGAUCUUUGUAGGUGUAGCAUACCUGUAGGUAUCUGGCACACGCAUACCUGUAGAUGUCACACAAGCACACGAUAUGCUGUAGGUAUCUGGCACACCUGUAGGUGUCACACACGCACACGCACACCUGUGGGUGUCACACACGCACACCUGUAGGUGUCUGUAGCACACGCAUACCUGCAGCACACGCACACCUGUAGAUCUCUAUAGCACACGCACACCUGUAGGGGUCUGUGCUCUUGCGGUCGCACUAGUGUGGAAUUCUCGGGUGUCAAGG
B4: ENSMUSG00000028439.169|Fam219a (ssRNA)
RNA: GGGAGUUCUACAGUCCGACGAUCGCUUCGAUAUCCGCAUGCUAAGUGGCUGUAUGAUAUGGUAUGGUAUGGUAUGGUAUGGUAUGGUAUGGUAUGCACAUGUGUGUGCAUGUGUGUGUGCCUGUGUGUGUGCGUGUGCGUGUGUGUAUGUGUGUGCGUGUGUGUGUGUGUGUGUUGUACCCGAGUGUGUGUUGAGCCUAUCUGUCCAGGGAACCAGAUUGGUGUCCGAGAUGAGGAAAUGGCUGUGGCCUGGGAAAUCAGUGAGAGGCCGCUUGGGAAUGAGAAUGCAGUGGACUGAAAGCACCUCUUGCGGUCGCACUAGUGUGGAAUUCUCGGGUGUCAAGG
B5: ENSMUSG00000028439.167|Fam219a (ssRNA)
RNA: GGGAGUUCUACAGUCCGACGAUCGCUUCGAUAUCCGCAUGCUAUACAGUGAGCCAAGUGGCUGUAUGAUAUGGUAUGGUAUGGUAUGGUAUGGUAUGGUAUGGUAUGCACAUGUGUGUGCAUGUGUGUGUGCCUGUGUGUGUGCGUGUGCGUGUGUGUAUGUGUGUGCGUGUGUGUGUGUGUGUGUUGUACCCGAGUGUGUGUUGAGCCUAUCUGUCCAGGGAACCAGAUUGGUGUCCGAGAUGAGGAAAUGGCUGUGGCCUGGGAAAUCAGUGAGAGGCCGCUUGGGAAUGAGAAUGCAGUGCUCUUGCGGUCGCACUAGUGUGGAAUUCUCGGGUGUCAAGG
B6: ENSMUSG00000028439.163|Fam219a (ssRNA)
RNA: GGGAGUUCUACAGUCCGACGAUCGCUUCGAUAUCCGCAUGCUAUCUUCAAGAGCAAGCUUAAGGAAAUACAGUGAGCCAAGUGGCUGUAUGAUAUGGUAUGGUAUGGUAUGGUAUGGUAUGGUAUGGUAUGCACAUGUGUGUGCAUGUGUGUGUGCCUGUGUGUGUGCGUGUGCGUGUGUGUAUGUGUGUGCGUGUGUGUGUGUGUGUGUUGUACCCGAGUGUGUGUUGAGCCUAUCUGUCCAGGGAACCAGAUUGGUGUCCGAGAUGAGGAAAUGGCUGUGGCCUGGGAAAUCAGUGAGAGGCUCUUGCGGUCGCACUAGUGUGGAAUUCUCGGGUGUCAAGG
B7: ENSMUSG00000028439.168|Fam219a (ssRNA)
RNA: GGGAGUUCUACAGUCCGACGAUCGCUUCGAUAUCCGCAUGCUAGAGCCAAGUGGCUGUAUGAUAUGGUAUGGUAUGGUAUGGUAUGGUAUGGUAUGGUAUGCACAUGUGUGUGCAUGUGUGUGUGCCUGUGUGUGUGCGUGUGCGUGUGUGUAUGUGUGUGCGUGUGUGUGUGUGUGUGUUGUACCCGAGUGUGUGUUGAGCCUAUCUGUCCAGGGAACCAGAUUGGUGUCCGAGAUGAGGAAAUGGCUGUGGCCUGGGAAAUCAGUGAGAGGCCGCUUGGGAAUGAGAAUGCAGUGGACUGACUCUUGCGGUCGCACUAGUGUGGAAUUCUCGGGUGUCAAGG
B8: ENSMUSG00000028439.166|Fam219a (ssRNA)
RNA: GGGAGUUCUACAGUCCGACGAUCGCUUCGAUAUCCGCAUGCUAAGGAAAUACAGUGAGCCAAGUGGCUGUAUGAUAUGGUAUGGUAUGGUAUGGUAUGGUAUGGUAUGGUAUGCACAUGUGUGUGCAUGUGUGUGUGCCUGUGUGUGUGCGUGUGCGUGUGUGUAUGUGUGUGCGUGUGUGUGUGUGUGUGUUGUACCCGAGUGUGUGUUGAGCCUAUCUGUCCAGGGAACCAGAUUGGUGUCCGAGAUGAGGAAAUGGCUGUGGCCUGGGAAAUCAGUGAGAGGCCGCUUGGGAAUGAGAAUCUCUUGCGGUCGCACUAGUGUGGAAUUCUCGGGUGUCAAGG
B9: ENSMUSG00000028439.164|Fam219a (ssRNA)
RNA: GGGAGUUCUACAGUCCGACGAUCGCUUCGAUAUCCGCAUGCUAAGAGCAAGCUUAAGGAAAUACAGUGAGCCAAGUGGCUGUAUGAUAUGGUAUGGUAUGGUAUGGUAUGGUAUGGUAUGGUAUGCACAUGUGUGUGCAUGUGUGUGUGCCUGUGUGUGUGCGUGUGCGUGUGUGUAUGUGUGUGCGUGUGUGUGUGUGUGUGUUGUACCCGAGUGUGUGUUGAGCCUAUCUGUCCAGGGAACCAGAUUGGUGUCCGAGAUGAGGAAAUGGCUGUGGCCUGGGAAAUCAGUGAGAGGCCGCUUCUCUUGCGGUCGCACUAGUGUGGAAUUCUCGGGUGUCAAGG
B10: ENSMUSG00000028439.165|Fam219a (ssRNA)
RNA: GGGAGUUCUACAGUCCGACGAUCGCUUCGAUAUCCGCAUGCUAAGCUUAAGGAAAUACAGUGAGCCAAGUGGCUGUAUGAUAUGGUAUGGUAUGGUAUGGUAUGGUAUGGUAUGGUAUGCACAUGUGUGUGCAUGUGUGUGUGCCUGUGUGUGUGCGUGUGCGUGUGUGUAUGUGUGUGCGUGUGUGUGUGUGUGUGUUGUACCCGAGUGUGUGUUGAGCCUAUCUGUCCAGGGAACCAGAUUGGUGUCCGAGAUGAGGAAAUGGCUGUGGCCUGGGAAAUCAGUGAGAGGCCGCUUGGGAAUCUCUUGCGGUCGCACUAGUGUGGAAUUCUCGGGUGUCAAGG

Target: TDP-43 (Homo sapiens, UniProt Q13148 1-414)
Test: RNA Bind-n-Seq with designed 260-mer pool; 25 mM Tris-HCl, 150 mM KCl, 3 mM MgCl2, BSA (printed 500 mg/mL), 20 units/mL SUPERase IN; pH not stated; 500 nM RNA pool, 1 h, 4 C; TDP-43 5, 50, 500 nM; high values mean tight binding
Conditions: protein: recombinant; tags: SBP (GST cleaved off with PreScission; pGEX-GST-SBP)
Procedure, shortened: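 In 25 mM Tris-HCl, 150 mM KCl, 3 mM MgCl2, BSA and SUPERase IN, 500 nM of an in vitro-transcribed 260-nt 3′ UTR oligo pool was incubated for 1 h at 4 °C with SBP-tagged TDP-43 (5, 50 or 500 nM) captured on streptavidin beads. RNA remaining after washes was biotin-eluted, reverse transcribed, PCR-amplified and sequenced. Binding, R, is the bound-sample abundance of each oligo, normalized to mapped reads, divided by its abundance in input. Each duplicate used a separate, independent protein batch.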

Sequence of TDP-43 (Q13148 whole entry): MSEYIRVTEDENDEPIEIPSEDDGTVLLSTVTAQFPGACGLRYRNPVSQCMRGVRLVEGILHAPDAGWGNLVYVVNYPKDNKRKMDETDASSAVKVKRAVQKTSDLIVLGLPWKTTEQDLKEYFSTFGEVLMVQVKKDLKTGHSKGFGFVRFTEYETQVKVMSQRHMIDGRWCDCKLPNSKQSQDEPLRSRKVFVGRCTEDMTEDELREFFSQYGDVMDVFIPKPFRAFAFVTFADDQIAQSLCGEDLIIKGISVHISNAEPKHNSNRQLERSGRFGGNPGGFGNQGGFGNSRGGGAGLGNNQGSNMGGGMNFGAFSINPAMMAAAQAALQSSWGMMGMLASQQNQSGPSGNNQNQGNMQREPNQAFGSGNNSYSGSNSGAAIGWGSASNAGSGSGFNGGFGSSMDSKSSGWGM

| Binder | binding signal |
| --- | --- |
| B1 | 0.181 R (bound/input frequency ratio) |
| B2 | 0.344 R (bound/input frequency ratio) |
| B3 | 0.453 R (bound/input frequency ratio) |
| B4 | 6.41 R (bound/input frequency ratio) |
| B5 | 6.28 R (bound/input frequency ratio) |
| B6 | 5.79 R (bound/input frequency ratio) |
| B7 | 7.15 R (bound/input frequency ratio) |
| B8 | 6.86 R (bound/input frequency ratio) |
| B9 | 8.42 R (bound/input frequency ratio) |
| B10 | 6.33 R (bound/input frequency ratio) |
